# An excerpt weighted towards active compounds, which were near 10% of everything screened.
# BAZ2B block: inhibitors of human BAZ2B bromodomain | Q9UIF8 | AlphaScreen BAZ2B-H3K14Ac peptide displacement | Potency, µM (top dose mostly 114 µM), actives largely listed as inhibitors | 360,000 tested, 4.4% active | AID 504333; note: nearly all actives have a fitted effect of over 60% in size
#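 BAZ2B (50 nM) with biotin-H3(5-23)K14Ac peptide (50 nM) in PBS pH 7.4, 0.01% Tween-20, preformed 30 min, then compound 30 min at room temperature; top concentration 110uM. AlphaScreen streptavidin donor/nickel chelate acceptor beads (10 ug/mL final), 20 min dark, signal read.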
# Six1-Eya2 blk: blocks human Six1 binding to Eya2 | Q15475+O00167 | AlphaScreen GST-Six1/His-Eya2 binding, biochemical; hits give low values | activity change, % (test concentration not listed) | 360,000 tested, 0.56% active | AID 651725; in the data active = activity change below about -65%; inconclusive = mostly about -30% to -63%
# Target sequence (O00167 whole entry, looked up): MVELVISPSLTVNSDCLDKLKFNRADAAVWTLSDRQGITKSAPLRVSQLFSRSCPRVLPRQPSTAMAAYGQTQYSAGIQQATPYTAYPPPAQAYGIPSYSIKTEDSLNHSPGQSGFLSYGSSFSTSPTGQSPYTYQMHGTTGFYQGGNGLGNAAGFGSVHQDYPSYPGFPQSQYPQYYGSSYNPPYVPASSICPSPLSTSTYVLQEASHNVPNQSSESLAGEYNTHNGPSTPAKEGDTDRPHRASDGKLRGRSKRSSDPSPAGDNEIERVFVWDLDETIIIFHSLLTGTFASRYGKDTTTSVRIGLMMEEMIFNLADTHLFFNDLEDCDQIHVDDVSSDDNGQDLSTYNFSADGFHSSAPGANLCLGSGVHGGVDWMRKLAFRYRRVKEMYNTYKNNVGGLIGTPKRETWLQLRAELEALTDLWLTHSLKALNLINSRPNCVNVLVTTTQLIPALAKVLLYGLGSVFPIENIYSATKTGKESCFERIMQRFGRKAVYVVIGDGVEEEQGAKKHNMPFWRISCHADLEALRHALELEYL
# Target sequence (Q15475 whole entry, looked up): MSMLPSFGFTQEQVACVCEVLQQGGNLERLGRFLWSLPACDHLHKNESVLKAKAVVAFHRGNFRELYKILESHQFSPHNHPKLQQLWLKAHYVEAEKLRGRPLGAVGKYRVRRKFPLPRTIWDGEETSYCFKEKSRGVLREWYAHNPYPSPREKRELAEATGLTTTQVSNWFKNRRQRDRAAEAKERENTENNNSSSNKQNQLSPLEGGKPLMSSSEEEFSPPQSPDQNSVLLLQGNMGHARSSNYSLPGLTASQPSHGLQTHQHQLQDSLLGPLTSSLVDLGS
#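 Six1/Eya2 binding was read as AlphaScreen signal after compounds were pinned into GST-Six1 plus His-tagged Eya2 (5X stock 250/500 nM) in pH 8.0 Tris/NaCl/TCEP buffer, beads added, then incubated 1 h, 37 C, dark.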
# CtBP-E1A inh: blocks the CtBP interaction with E1A | AlphaScreen GST-E1A/His-CtBP binding, 1536-well; hits give low values | activity change, % (no concentration beside the values) | 340,000 tested, 0.49% active; in the data active = activity change below about -65%; inconclusive = mostly about -30% to -63%
#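 AlphaScreen with 125 nM GST-E1A and 125 nM His-CtBP (5X stocks) in Tris pH 8.0, 300 mM NaCl, BSA, Tween 20, TCEP. Compounds preincubated 2 h at 37 deg C, then glutathione donor/nickel acceptor beads added for 1 h at 37 deg C in dark.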
# HP1b binding inh: inhibitors of HP1-beta chromodomain binding to methylated histone tails; P83916; AlphaScreen HP1-beta / biotin-H3K9me3 peptide binding; Potency, µM (series often up to 114 µM), hits mostly inhibitors; 390,000 tested, 0.56% active; AID 540317; note: nearly all actives have a fitted effect of over 70% in size
#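 HP1-beta protein (50 nM final) preincubated 30 min at room temperature with biotinylated H3(1-18)K9me3 peptide (50 nM) in PBS pH 7.4, 0.01% Tween-20, then compound added for 30 min. AlphaScreen streptavidin donor/nickel chelate acceptor beads (10 ug/mL final), 30 min dark, luminescence read.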
# G9a inh: blocks human histone lysine methyltransferase G9a | Q96KQ7 | G9a H3K9 monomethylation, AlphaScreen, 2 h | Potency, µM (highest dose often 102 µM), actives largely listed as inhibitors | 350,000 tested, 8.8% active; note: nearly all actives have a fitted effect of over 75% in size
#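 G9a (20 nM) was preincubated 15 min with compound, then reacted 2 h at room temperature with 500 nM biotin-H3K9 peptide and 20 µM SAM. Monomethyl-H3K9 detected by AlphaScreen using anti-H3K9me1 antibody.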
# JMJD2A Tudor: inhibitors of human JMJD2A Tudor domain | AlphaScreen JMJD2A-Tudor / H3K4me3 peptide binding | 390,000 tested, 4.4% active | Potency, µM (top dose mostly 114 µM), most hits filed as inhibitors; note: nearly all actives have a fitted effect of over 50% in size
# Numbers stand for hits; i = inactive; ? = inconclusive; nt = no result given; [ ] = dose if it differs, or a comment. Unless noted, calls come from the whole dose curve; as a rule, active = well fitted inhibition curve with a large enough effect; inconclusive = small, poorly fitted or top-dose-only effect; inactive = no such curve, though single readings can be large or run the other way.
SMILES,BAZ2B block,Six1-Eya2 blk,CtBP-E1A inh,HP1b binding inh,G9a inh,JMJD2A Tudor
CCOC(=O)c1c(CNCCN(CC)CC)n(C)c2cc(Br)c(OC)cc12,?,i,i,i,79µM,i
CCc1ccc(NC(=O)C(CC)n2c(=O)c(-c3ccccc3NC(C)=O)nc3ccccc32)cc1 (stereo not drawn),i,nt,nt,i,i,i
COC(=O)c1c(NC(=O)C(=O)N2CCCC2)sc2c1CC(C)(C)OC2,i,i,i,i,i,i
Cc1csc(NC(=O)c2cnccn2)n1,?,i,i,i,3.5µM,7.9µM
CCCCOCc1cc(CN2CCN(c3cccc(Cl)c3)CC2)c(O)c2ncccc12,5.62µM,nt,nt,i,i,3.98µM
O=C(NC(=S)N1CCCC1)c1cccc([N+](=O)[O-])c1,i,i,i,i,79.4µM,i
COC(=O)Nc1ccc2c(c1)OCO2,i,i,i,i,?,i
N#Cc1ccsc1NC(=O)c1ccc2ncsc2c1,nt,i,i,nt,nt,nt
CCCCc1nnc(NC(=O)CCS(=O)(=O)Cc2ccccc2)s1,i,i,i,i,?,i
Cc1ccc(CNC(=O)c2cnc3c(-c4ccc(F)cc4)c(C)nn3c2C)o1,i,nt,nt,i,i,i
Nc1ccc(N2CCN(c3ccc(Cl)c(Cl)c3)CC2)cc1,14.1µM,?,?,17.8µM,?,44.7µM
FC(F)(F)c1cnc2c(c1)[nH]c(=S)n2-c1ccc(Cl)cc1,i,i,i,i,i[0.501 µM],i
CCOC(=O)c1ccc(N=C2C(=S)N(c3ccc(C(=O)OCC)cc3)C(=N)N2/N=C/c2ccccc2)cc1,i,?,?,i,3.98µM,?
COc1cccc(C2=Nn3c(nnc3-c3cccc(OC)c3OC)SC2)c1,nt,nt,nt,nt,nt,i
CCOC(=O)c1c(NC(=O)CSc2nc(-c3ccc(OC)cc3)cc(C(F)(F)F)n2)sc(C)c1C,i,nt,nt,i,4.47µM,i
CCOc1cc(/C=N/NC(=O)c2cccc(S(=O)(=O)N3CCCC3)c2)ccc1OCC(=O)N(C)C,i,i,i,i,i,i
O=C(CSc1n[nH]c(-c2ccncc2)n1)c1cccc([N+](=O)[O-])c1,i,i,i,i,22µM,i
CN(C)C(=O)CSc1cccc2cccnc12,i,-91.4,-94.4,i,?,i
Cc1ccc(-c2ccccc2NC(=O)C2C3C=CC(C3)C2C(=O)O)o1 (stereo not drawn),56.2µM,i,i,i,?,i
CCN(CC)S(=O)(=O)c1ccc(C)c(NC(=O)CN(C)C)c1,i,i,i,i,i,i
Cc1cc(OCC(=O)N2CCCCCC2)ccc1[N+](=O)[O-],i,i,i,i,i,i
CCC(CC)c1nnc(NC(=O)Cc2ccccc2[N+](=O)[O-])s1,i,i,i,i,40µM,i
COc1cc(C(=O)OCCNC(=O)c2cccnc2)cc(OC)c1OC,nt,i,i,i,nt,?
Cn1nnnc1SCC1=C(C(=O)O)N2C(=O)[C@@H](NC(=O)[C@H](O)c3ccccc3)[C@H]2SC1,50µM,i,i,?,13µM,22µM
Cc1ccc(Cn2c(CN3CCN(C(=O)c4ccco4)CC3)nc3c2c(=O)n(C)c(=O)n3C)cc1,i,i,i,i,50µM,i
SMILES,BAZ2B block,Six1-Eya2 blk,CtBP-E1A inh,HP1b binding inh,G9a inh,JMJD2A Tudor
C=C1CCN(C(CC(C)C)C(=O)O)S(=O)(=O)c2ccccc21 (stereo not drawn),nt,nt,nt,i,nt,i
C[n+]1nc(Nc2cccc3ccccc23)sc1-c1ccc(C(=O)O)cc1,i,nt,nt,nt,i[12.7 µM],nt
CC(=O)c1sc2nc(C)c3c(c2c1N)CCCC3,i,i,i,i,i,i
COc1ccc(C2=Nn3c(nnc3-c3cc(OC)ccc3OC)SC2)cc1,nt,nt,nt,nt,nt,i
COc1cc(S(=O)(=O)NCc2ccc(F)cc2)ccc1-n1cnnn1,i,i,i,i,i,i
Cc1cc(C)nc(N/N=C/C=C/c2ccccc2)n1,i,i,i,i,50µM,i
Cc1cc(C)cc(-n2nnn(C3C/C(=N/NC(N)=S)C4OCC3O4)c2=S)c1 (stereo not drawn),i,i,i,i,50.1µM,?
Nc1c(C(=O)Nc2ccccc2Cl)c2ccccn2c1C(=O)c1ccccc1,i,nt,nt,i,i,i
Cc1ccc(S(=O)(=O)N2CCN(C(=O)COC(=O)c3ccc(O)cc3)CC2)c(C)c1,i,i,i,i,i[0.501 µM],89.1µM
CCOc1ccc(S(=O)(=O)Nc2cccc(C(=O)N3CCN(c4ccc(OC)cc4)CC3)c2)cc1,?,i,i,i,11µM,?
